In PubChem BioAssay one finds z-score data, which are given here for 14 compounds.

Active and inactive are the calls of the source.

A short description of assay [1]: A549 cell viability effects, profiling panel, calcein-AM fluorescence, 48 h, basal (AID 1162). The settings on record: higher = more signal.
A short description of assay [2]: adipocyte viability effects, profiling panel, cell-based, 3T3-L1 adipocytes, calcein-AM fluorescence, 48 h, basal (AID 1163). Conditions: 3T3-L1 adipocytes viability, higher = more signal.
Assay [3] in a line: HepG2 cell viability effects, profiling panel, calcein-AM fluorescence, 48 h, basal (AID 1164). The settings on record: higher = more signal.
Assay [4] can be described thus: MM1S cell viability effects, profiling panel, calcein-AM fluorescence, 48 h, basal (AID 1165).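 Further: viability of MM1S multiple myeloma cells under basal unstimulated conditions.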 Conditions: higher = more signal.
Assay [5] can be described thus: basal RPMI8226 viability, no added stimulus, profiling panel, cell-based, calcein-AM fluorescence, 48 h, PK04 Diversity Set (AID 1166).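 Further: cells grown under basal conditions without added stimulus.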 The settings on record: RPMI8226 myeloma viability, higher = more signal.
The nature of assay [6]: basal HepG2 mitochondrial membrane potential changes, profiling panel, cell-based, JC-1 fluorescence, 24 h, 100 nL compound (AID 1167). Conditions: higher = more signal.
The nature of assay [7]: basal 3T3-L1 adipocyte mitochondrial potential changes, profiling panel, cell-based, JC-1 fluorescence, 3T3-L1 adipocytes, 24 h, 100 nL compound (AID 1168). Conditions: JC-1 mitochondrial fluorescence, higher = more signal, called active from +8 up or from −8 down.
Assay [8] in a line: basal RPMI8226 mitochondrial membrane potential changes, profiling panel, cell-based, JC-1 fluorescence, 24 h, 100 nL compound (AID 1169). The settings on record: RPMI8226 myeloma, JC-1 mitochondrial potential fluorescence, higher = more signal.
A short description of assay [9]: basal MM1S mitochondrial membrane potential changes, profiling panel, cell-based, JC-1 fluorescence, 24 h, 100 nL compound (AID 1170). Conditions: higher = more signal.
The nature of assay [10]: A549 lung cancer cell viability effects, profiling panel, resazurin fluorescence, 24 h, PK04 Diversity Set (AID 1171). Conditions: higher = more signal, called active from +8 up or from −8 down.
Further: test concentration not given here.

With `CCCCC(=C=CC[C@@H](O)c1ccc(CO)o1)CCO`, the z-score in assay [1] was 1.48; in assay [2] it was -0.186; in [3], 0.376; in assay [4] it was -0.277; in assay [5], 0.275; in assay [6], 0.761. Moreover, the z-score in [7] was 0.618 (inactive); in [8], 0.0267; in assay [9], 0.321; in assay [10], 1.28 (inactive).
As to `COc1ccc([Si](C)(C)[C@@H]2[C@@H](CCn3cc([C@H](O)c4ccccc4)nn3)O[C@]3(C(=O)N(Cc4cccc(N5CCC5=O)c4)c4ccccc43)[C@H]2C)cc1`, the z-score in assay [1] is 0.208; in assay [2], 0.745; in assay [3], -0.924; in assay [4], -0.6; in [5], -0.984; in assay [6] it was -0.262. In addition, the z-score is 1.15 (inactive) in assay [7], -0.735 in [8], -0.487 in assay [9] and 0.0773 (inactive) in [10].
Consider `COCCOC(=O)N1C(=O)[C@@]2(c3cc(C#CC4=CCCCC4)ccc31)[C@H](C(N)=O)[C@H]1C(=O)O[C@H](c3ccccc3)[C@H](c3ccccc3)N1[C@@H]2c1ccc(O)cc1`, for which the z-score was 0.282 in assay [1]; 0.326 in [2]; 0.581 in assay [3]; -3.07 in assay [4]; -4.54 in assay [5]; -1.89 in [6]. Besides, the z-score was 1.1 (inactive) in assay [7], -1.22 in assay [8], -0.992 in [9] and -1.77 (inactive) in assay [10].
With `O=C(NC1CC1)[C@@H]1c2ccccc2C(=O)N(Cc2cc(F)cc(C(F)(F)F)c2)[C@H]1c1ccc(CO)cc1`, the z-score is 0.35 in assay [1]; -0.392 in [2]; -0.134 in [3]; -1.65 in assay [4]; 0.88 in assay [5]; 0.86 in [6]. Further, the z-score in assay [7] is -0.587 (inactive); in assay [8] it was 0.0276; in assay [9], -0.232; in assay [10], 1.36 (inactive).
Take `CC(C)CCC[C@@H](C)[C@H]1CC[C@@]2(C)C3=C(CC[C@]12C)[C@@]1(C)CC[C@H](OC(=O)c2ccc(C(F)(F)F)nc2)C(C)(C)C1CC3` (stereo not given in full): the z-score in assay [1] was 0.351; in assay [2], 0.806; in assay [3], 0.717; in assay [4], 0.18; in assay [5], 0.79; in assay [6], 0.726. Moreover, the z-score was -0.215 (inactive) in [7], 0.483 in [8], -0.263 in assay [9] and -0.0879 (inactive) in assay [10].
For `C=C(/C(=C/C[C@H](OC(C)=O)c1ccc(OCCO)cc1)c1cc(C(=O)OC)ccc1OC)C(C)C`, the z-score is 1.32 in assay [1]; 0.0952 in assay [2]; 0.861 in assay [3]; -3.04 in assay [4]; -2.43 in [5]; 2.82 in assay [6]. For the same compound, the z-score in [7] is -0.0331 (inactive); in assay [8], -0.669; in assay [9], -0.631; in assay [10], 1.05 (inactive).
Turning to `C=CCNC(=O)[C@@H]1[C@H]2C(=O)O[C@H](c3ccccc3)[C@H](c3ccccc3)N2[C@H](c2ccc(OCCO)cc2)[C@@]12C(=O)N(C(=O)OCCOC)c1ccc(C#CCC(C(=O)OC)C(=O)OC)cc12`, the z-score in [1] was -0.906; in assay [2], 0.445; in [3] it was -0.713; in assay [4], -1.85; in assay [5], -1.34; in assay [6], 0.366. Besides, the z-score in assay [7] was 0.0731 (inactive); in assay [8], -0.799; in assay [9], -1.16; in assay [10], 0.185 (inactive).
Regarding `[N-]=[N+]=Nc1ccccc1C[C@]1(C(=O)NCc2ccccc2)N=C(c2ccc(OCCCO)cc2)O[C@H]1c1ccccc1N=[N+]=[N-]`, the z-score in assay [1] is -1.33; in [2] it was 0.0309; in assay [3], -1.2; in [4], -2.94; in assay [5] it was -3.55; in [6], 1.58. The z-score in assay [7] is 0.00967 (inactive); in assay [8] it was -1.18; in [9], -2.49; in [10], -1.6 (inactive).
As to `NC(=O)[C@@H]1[C@H]2C(=O)O[C@H](c3ccccc3)[C@H](c3ccccc3)N2[C@H](c2ccc(OCCO)cc2)[C@@]12C(=O)Nc1ccc(C#CC3=CCCCC3)cc12`, the z-score was -0.985 in [1]; 1.06 in assay [2]; -3.51 in assay [3]; -3.28 in assay [4]; -4.06 in assay [5]; -2.81 in assay [6]. Moreover, the z-score is 0.396 (inactive) in assay [7], -0.834 in assay [8], -1.71 in [9] and -1.01 (inactive) in assay [10].
Take `CC(C)NC(=O)[C@@H]1c2ccccc2C(=O)N(C(C)C)[C@H]1c1ccc(CO)cc1`: the z-score in assay [1] was 0.772; in assay [2], 0.0383; in assay [3], 1.8; in assay [4] it was 0.333; in [5], 0.947; in [6], 1.59. Also, the z-score in assay [7] was -0.423 (inactive); in assay [8], -0.104; in assay [9] it was -0.952; in assay [10], 0.842 (inactive).
Turning to `COCCOC(=O)N1C(=O)[C@@]2(c3cc(C#Cc4ccc(OC)cc4)ccc31)[C@H](c1ccc(O)cc1)N1[C@H](c3ccccc3)[C@H](c3ccccc3)OC(=O)[C@H]1[C@@H]2C(=O)Nc1nc2ccccc2s1`, the z-score in assay [1] was -0.738; in assay [2] it was 0.967; in assay [3], 0.0165; in assay [4], -1.55; in [5] it was -1.6; in assay [6] it was -2.51. The z-score is -0.0239 (inactive) in assay [7], -0.71 in assay [8], -1.34 in assay [9] and -0.838 (inactive) in assay [10].
With `COC(=O)[C@@]1(Cc2ccc(F)cc2)[C@H]2c3cc(C(=O)N(C)C)n(Cc4cc(C)n(C)n4)c3C[C@H]2CN1C(=O)c1ccccc1`, the z-score in assay [1] is -0.492; in [2], -0.202; in [3] it was -0.395; in assay [4], -0.9; in assay [5] it was -0.528; in assay [6], 0.635. Also, the z-score was -1.01 (inactive) in assay [7], -0.12 in assay [8], 0.203 in assay [9] and -0.759 (inactive) in assay [10].
As to `O=C1NC(=O)C2C1C=CC(C(O)c1ccc(I)cc1)N2Nc1ccc(Cl)cc1Cl` (stereo not given), the z-score is -0.519 in assay [1]; 0.53 in assay [2]; -0.363 in assay [3]; -3.83 in [4]; -4.06 in assay [5]; -2.51 in assay [6]. Moreover, the z-score is -1.25 (inactive) in assay [7], -0.984 in assay [8], -1.09 in [9] and -1.59 (inactive) in [10].
In the case of `COCCCNC(=O)[C@@]1(Sc2ccc(C)cc2)CC(=O)N(Cc2ccccc2Cl)[C@@H]1c1ccc(CO)cc1`, the z-score was 0.102 in assay [1]; 0.381 in [2]; -0.646 in [3]; 0.661 in assay [4]; -0.218 in assay [5]; -0.627 in assay [6]. In addition, the z-score in assay [7] is -0.554 (inactive); in assay [8], 0.118; in [9], -2.29; in assay [10] it was 1.76 (inactive).
